The results in this text go back to PubChem BioAssay (NCI).

About 83,000 compounds went through this panel and 20% of them were active in at least one assay; those are over-represented in the sample as a whole.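 In brief: 96-well plates, 48 h treatment, single concentration, percent growth endpoint.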 Values without a mark were called inactive. Active and inactive are the calls of the source. How the source made its calls: active means growth percent below 10; inactive means the rest.

The experiment relates to SF-539 CNS. Briefly: NCI-60 one-dose screen, 48 h (100 = growth as untreated, 0 = no growth, -100 = all killed). The note with it: 10 µM unless noted.
Consider `COc1ccc2ncccc2c1Cc1c(OC)ccc2ncccc12`, for which the growth was 75%.
On to `COc1cc(C2CC(C3C(=O)N(C)C(=O)N(C)C3=O)=NN2c2cc(Cl)cc(Cl)c2)cc(OC)c1OC` (stereo not given), for which the growth was 96%.
For `Cc1sc2nc(NCc3ccccc3)[nH]c(=O)c2c1C` the value was 65.5%; for `Cc1cc2c(cc1C)[n+](Cc1ccc3ccccc3n1)cn2Cc1ccc2ccccc2n1`, 14.8%.
With `COc1cc(/C=C2\CN(S(=O)(=O)c3ccc(C)cc3)C/C(=C\c3cc(CN4CCOCC4)c(O)c(OC)c3)C2=O)cc(CN2CCOCC2)c1O` the figure was -3.63% (active); with `O=C1NCCc2c1noc2-c1ccccc1`, 94.7%; with `C[C@]12CCC(=O)C=C1CC[C@H]1[C@@H]3C[C@@H](O)[C@](O)(C(=O)CO)[C@@]3(C)C[C@H](O)[C@@]12F`, 91.9%.
In the case of `C/C(=C\CCc1ccsc1)CC/C=C(\C)CCCN1CCSCC1`, the growth was 89.9%.
For `COC(=O)Nc1ccc2ccc3c(NC(=O)OC)ccc4ccc1c2c43` (tested in a mixture with another compound) the value was 50.7%; for `O=C(Nc1nc2c(C(F)(F)F)cccc2s1)c1cc(Cl)ccc1O`, 15%; for `COc1cc(C2=NN(C=O)C(c3cccc(Nc4ccnc5cc(Cl)ccc45)c3)C2)cc(OC)c1OC` (stereo not given), 91.7%.
With `COc1cccc(-c2nc(-c3ccc(N)cc3)co2)c1` the figure was 110%; with `C[C@@H]1[C@H]2[C@H](C=C3[C@@H]4CC[C@H]5Cc6nc7c(nc6C[C@]5(C)[C@H]4C[C@@H](O)[C@@]32C)C[C@@H]2CC[C@H]3C4=C[C@@H]5O[C@@]6(CC[C@](C)(CO)O6)[C@@H](C)[C@@]5(O)[C@@]4(C)[C@H](O)C[C@@H]3[C@@]2(C)C7)O[C@]12CCC(C)(C)O2`, 3.28% (active); with `O=C(CNC(=O)c1cccc2ccccc12)Nc1ccccc1Oc1cccc(O)c1`, -18.4% [5 µM] (active).
For `CCN(CC)CCNCC(=O)Oc1ccc(/C=C/C(=O)CC(=O)/C=C/c2ccc(OC(=O)CNCCN(CC)CC)c(OC)c2)cc1OC` the value was -35.9% (active); for `COc1ccc(-c2cc(-c3nnc(SCC(=O)Nc4ccc(C(C)=O)cc4)n3-c3ccccc3)c3ccccc3n2)cc1OC`, 97.4%; for `COc1ccc2c(c1)[n+](=O)c(C(=O)/C=C/c1cc(OC)c(OC)c(OC)c1)c(C)n2[O-]`, 81.9%.
With `COc1ccc(-c2nc3sc4c(c3c(=O)[nH]2)CCCCCC4)cc1`, the growth was 65.1%.
With `CC(=O)Nc1c(Cl)cc2c(c1Cl)Cc1cc([N+](=O)[O-])ccc1-2` the figure was 89.1%; with `CCN(CC)CCCCCCCNc1c2ccc(Cl)cc2nc2ccc(OC)cc12`, -71.2% (active).
For `COc1cc(/C=C/c2cc(/C=C/c3ccc(O)c(OC)c3)n(C(=O)c3ccc(Cl)cc3)n2)ccc1O` the value was 10.1%.
For `Cc1n(Cc2ccc3ccccc3c2)c2ccccc2[n+]1Cc1ccc2ccccc2c1` the value was -56.4% (active); for `CCn1cnc(C[C@H](NC(=O)[C@H](CCCCNC(=O)Nc2cc(C(F)(F)F)cc(C(F)(F)F)c2)NC(=O)Nc2cc(C(F)(F)F)cc(C(F)(F)F)c2)C(=O)OC)c1`, -66.4% [100 µM] (active); for `O=C(Nc1cccc(-n2cc(-c3ccncc3)c(-c3cc(O)cc(Cl)c3)n2)c1)Nc1ccc(Cl)c(Cl)c1`, -29% (active).
Consider `Oc1ccc(/C=N/Nc2nc3ccccc3s2)c(O)c1`, for which the growth is 34.5%.
With `Cc1csc(C#Cc2cncc(O)c2)n1` the figure was 108%; with `COc1cc(/C=C/C(=O)CC(=O)/C=C/c2ccc(OC(=O)CCNC34CC5CC(CC(C5)C3)C4)c(OC)c2)ccc1OC(=O)CCNC12CC3CC(CC(C3)C1)C2`, -18.2% (active); with `N/C(=N\C(N)=N\c1nc2ccccc2s1)c1ccnc(Cl)c1`, 7.12% (active).
For `COc1ccc(NS(=O)(=O)N2CCCCC2)cc1`, the growth is 108%.
For `C=C1CCC2C(C)(COC(=O)CC)C(OC(=O)CC)CCC2(C)C1C/C=C1/C(=O)OCC1OC(=O)CC` (stereo not given) the value was -64.3% (active).
With `Cc1[nH]ccc2cc3nc4ccccc4c3cc12` the figure was 34%; with `CC(C)=CCCC(C)c1ccc(C)c2c1OCN(CC1CCNCC1)C2` (stereo not given), 76.9%; with `COc1ccc2c(c1)sc1nc(-c3ccc(N(C)C)cc3)cn12`, 99.4%.
In the case of `COc1cc(/C=C/C(=O)C(C(=O)/C=C/c2ccc(OC(=O)CCNc3nnc(C)s3)c(OC)c2)C(=O)CCNc2nnc(C)s2)ccc1OC(=O)CCNc1nnc(C)s1`, the growth was -15.8% (active).
For `O=C(O)c1ccc2cccnc2c1O`, the growth was 10.4%.
With `CC[C@@H](c1ccc(O)c(O)c1)[C@@H](CC)c1ccc(O)c(O)c1` the figure was 102%; with `Cc1ccc(NC(=O)c2sc3nc4c(cc3c2N)C(=O)CCC4)cc1`, 93.5%; with `CCOC(=O)/C=C1/SC(=Nc2ccc(C#N)cc2)N(Cc2ccco2)C1=O`, 38.1%.
For the compound `COP(=O)(OC)C(c1ccc(O)cc1)(c1ccc(O)cc1)c1ccc(O)cc1`, the growth was 107%.
For the compound `COc1ccccc1-n1c(-c2ccc(O)cc2C)cn2c3c(=O)[nH]c(=O)n(C)c3nc12`, the growth is 88.8%.
